Laboratory results: PubChem BioAssay
Several values for one entry are separate records, joined by “and”; a condition that tells them apart may be missing. Equal values may be shown once. Activity calls are given as the source filed them.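 Rule for the calls, unless noted: active = compounds whose cell count with miR-34 switched on is under 0.7 times the count with it off; inactive = the rest.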

How the values were obtained:
[1] = viability loss with induced miR-34 in A549 – imaging, A549 dox-inducible miR-34, nuclei and caspase counts, primary screen (AID 1347080); details: A549 miR-34 inducible, Hoechst nuclei count, 48 h
[2] = MELAS cybrid and Rieske KO viability enhancers – cell-based, MELAS cybrids, Rieske KO mouse fibroblasts, CellTiter-Glo, primary screen (AID 1508586;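 active = mean z-score across replicates of 1.96 or higher in either the MELAS or the Rieske mutant cell line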;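 note: z relative to plate mean and SD of compound and empty wells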); details: low glucose
[3] = system: Hepatitis C virus NS3 helicase; assay: blockers of NS3h binding to ssDNA – biochemical, fluorescence polarization, LOPAC1280 library, primary screen (AID 687035; in the data active = inhibition above about 37%); details: Purified HCV NS3 helicase, Cy5-dT15 ssDNA binding fluorescence polarization; stronger effect = higher value; concentration not given here
[4] = compounds altering Cy5-DNA-NS3h complex signal – biochemical, LOPAC1280, artefact control for HCV NS3 helicase inhibitor project (AID 687037; call rule not given here); details: Cy5-DNA-NS3h complex fluorescence interference counterscreen
[5] = blockers of cellular phospholipid synthesis – cell-based, LOPAC library, screen 4, primary screen (AID 1347384; call rule not given here); details: animal cells, phospholipid biosynthesis inhibition screen; at 10 µM
[6] = galactose survival enhancers in mitochondrial complex I cybrids – cell-based, galactose medium, ATP luminescence, primary screen (AID 1645843;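 active = z-score of at least 1.8 in each of two replicates, scored against plate mean and spread of sample wells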;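 note: positive z means more ATP and so rescue of galactose-driven cybrid death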); details: complex I mutant cybrid cells, 72 h, stronger effect = higher value
[7] = stronger effect = lower value, cell number ratio, induced over uninduced
[8] = measured here: relative caspase fold change +Dox/-Dox
[9] = measured here: total cells with miR-34 induction, stronger effect = lower value
[10] = measured here: total cells without miR-34 induction
[11] = MELAS cybrid survival, CellTiter-Glo 48 h, stronger effect = higher value
[12] = Rieske KO mouse fibroblast survival, CellTiter-Glo 72 h

## CC1C=CC=CCCC=CC=CC=CC=CC(OC2OC(C)C(O)C(N)C2O)CC2O[C@@](O)(CC(O)C(O)CCC(O)CC(O)CC(O)CC(=O)OC(C)C(C)C1O)CC(O)C2C(=O)O (stereo partly drawn)
[1]; [7]
  fold change: 0.946 (inactive)
[1]; [8]
  fold change: 1.01
[1]; [9]
  cell count: 7910
[1]; [10]
  cell count: 8370
[2]; [11]
  z-score: 0.0382 (inactive)
[2]; [12]
  z-score: 0.415

## COCC1OC(=O)c2coc3c2[C@@]1(C)C1=C(C3=O)[C@@H]2CCC(=O)[C@@]2(C)CC1OC(C)=O (stereo partly drawn)
[1]; [7]
  fold change: 0.933 (inactive)
[1]; [8]
  fold change: 0.632
[1]; [9]
  cell count: 3850
[1]; [10]
  cell count: 4130
[2]; [11]
  z-score: 3.45 (active)
[2]; [12]
  z-score: -0.534

## C[C@]12CCC(O)C[C@@H]1CC[C@@H]1[C@H]2CC[C@]2(C)C(=O)CC[C@@H]12 (stereo partly drawn)
[1]; stronger effect = lower value
  fold change: 0.933 (inactive)
[1]; [8]
  fold change: 1.48
[1]; [9]
  cell count: 7540
[1]; [10]
  cell count: 8080
[2]; [11]
  z-score: -0.116 (inactive)
[2]; [12]
  z-score: -0.417

## O=c1ccc2cc(OC3OC(CO)C(O)C(O)C3O)c(O)cc2o1 (stereo not drawn)
[1]; [7]
  fold change: 0.961 (inactive)
[1]; [8]
  fold change: 0.851
[1]; [9]
  cell count: 9070
[1]; [10]
  cell count: 9440
[2]; [11]
  z-score: -0.23 (inactive)
[2]; [12]
  z-score: 0.0251

## CC1CNCCc2ccc(Cl)cc21 (stereo not drawn)
[1]; stronger effect = lower value
  fold change: 0.911 (inactive)
[1]; [8]
  fold change: 0.645
[1]; [9]
  cell count: 8250
[1]; [10]
  cell count: 9060
[2]; [11]
  z-score: -0.213 (inactive)
[2]; [12]
  z-score: -0.176

## C[C@H](N)Cc1cccc(C(F)(F)F)c1
[3]
  inhibition: -3% (inactive)
[4]
  fluorescence ratio (interference): 1 (inactive)
[1]; stronger effect = lower value
  fold change: 0.951 (inactive)
[1]; [8]
  fold change: 1.01
[1]; [9]
  cell count: 10400
[1]; [10]
  cell count: 11000
[5]
  outcome: inactive
[6]
  z-score: 0.04 (inactive)

## CC(C)(C)[C@@]1(O)C[C@@H]2OC(=O)C[C@@]23C(=O)O[C@H]2OC(=O)C(O)C213 (stereo partly drawn)
[1]; [7]
  fold change: 0.894 (inactive)
[1]; [8]
  fold change: 1.49
[1]; [9]
  cell count: 8490
[1]; [10]
  cell count: 9500
[2]; [11]
  z-score: -0.286 (inactive)
[2]; [12]
  z-score: 0.895

## CCCC[N+]1(C)[C@@H]2CC(OC(=O)C(CO)c3ccccc3)C[C@H]1[C@@H]1O[C@@H]12 (stereo partly drawn)
[1]; [7]
  fold change: 0.94 (inactive)
[1]; [8]
  fold change: 1.14
[1]; [9]
  cell count: 9330
[1]; [10]
  cell count: 9930
[2]; [11]
  z-score: -0.311 (inactive)
[2]; [12]
  z-score: 0.426

## CN1CCCCC1Cn1cc(C(=O)c2cc([N+](=O)[O-])ccc2I)c2ccccc21 (stereo not drawn)
[1]; stronger effect = lower value
  fold change: 0.887 (inactive) and 1.03 (inactive)
[1]; [8]
  fold change: 0.479 and 0.87
[1]; [9]
  cell count: 5220 and 6710
[1]; [10]
  cell count: 5890 and 6500
[2]; [11]
  z-score: 0.0965 (inactive)
[2]; [12]
  z-score: -0.371

## CCN1C[C@]2(OC(=O)c3ccccc3NC(C)=O)CCC(OC)[C@]34C1C(C[C@H]23)[C@@]1(O)CC(OC)[C@H]2C[C@H]4[C@]1(O)C2OC (stereo partly drawn)
[1]; stronger effect = lower value
  fold change: 0.952 (inactive)
[1]; [8]
  fold change: 0.833
[1]; [9]
  cell count: 7310
[1]; [10]
  cell count: 7680
[2]; [11]
  z-score: -0.466 (inactive)
[2]; [12]
  z-score: -0.118

## C[C@]12CCC(=O)C(O)=C1CC[C@@H]1[C@H]2CC[C@]2(C)C(=O)CC[C@@H]12
[1]; stronger effect = lower value
  fold change: 0.879 (inactive)
[1]; [8]
  fold change: 0.764
[1]; [9]
  cell count: 8100
[1]; [10]
  cell count: 9210
[2]; [11]
  z-score: -0.345 (inactive)
[2]; [12]
  z-score: 0.332

## CCC1C=CC=CCC(C)C(O)[C@@](C)(O)C(=O)C(C)[C@@H](O)C(C)C(=O)C(C)C(O)C(C)C=CC(=O)OC2C(C)[C@]3(CCC(C)C(CC(C)O)O3)OC(CC1)[C@H]2C (stereo partly drawn)
[1]; [7]
  fold change: 1.1 (inactive)
[1]; [8]
  fold change: 0.572
[1]; [9]
  cell count: 3070
[1]; [10]
  cell count: 2800
[2]; [11]
  z-score: -0.13 (inactive)
[2]; [12]
  z-score: -0.402

## CN1CC[C@@]2(C)c3cc(OC(=O)Nc4ccccc4)ccc3N(C)[C@@H]12
[3]
  inhibition: -3% (inactive)
[4]
  fluorescence ratio (interference): 1 (inactive)
[1]; stronger effect = lower value
  fold change: 0.963 (inactive)
[1]; [8]
  fold change: 1.22
[1]; [9]
  cell count: 10200
[1]; [10]
  cell count: 10600
[5]
  outcome: inactive
[6]
  z-score: -0.985 (inactive)

## O=C1CC[C@@]2(O)C3Cc4ccc(O)c5c4[C@@]2(CCN3CC2CC2)C1O5 (stereo partly drawn)
[1]; stronger effect = lower value
  fold change: 0.922 (inactive)
[1]; [8]
  fold change: 4.62
[1]; [9]
  cell count: 8340
[1]; [10]
  cell count: 9040
[2]; [11]
  z-score: 1.92 (inactive)
[2]; [12]
  z-score: -1.89

## C#C[C@@]1(O)C=C[C@H]2[C@@H]3CCC4=CC(=O)CC[C@@H]4[C@@H]3CC[C@@]21CC
[1]; [7]
  fold change: 0.87 (inactive)
[1]; [8]
  fold change: 1.21
[1]; [9]
  cell count: 7070
[1]; [10]
  cell count: 8120
[2]; [11]
  z-score: -0.518 (inactive)
[2]; [12]
  z-score: 0.382

## COC1=C[C@@H]2C3Cc4ccc(OC)c(O)c4[C@]2(CCN3C)CC1=O
[1]; stronger effect = lower value
  fold change: 0.895 (inactive)
[1]; [8]
  fold change: 0.909
[1]; [9]
  cell count: 8920
[1]; [10]
  cell count: 9970
[2]; [11]
  z-score: -0.311 (inactive)
[2]; [12]
  z-score: 0.879

## O=C1C=CC[C@@H]2[C@@H]3CCCN4CCC[C@@H](CN12)[C@@H]34
[1]; [7]
  fold change: 0.92 (inactive)
[1]; [8]
  fold change: 0.733
[1]; [9]
  cell count: 9530
[1]; [10]
  cell count: 10400
[2]; [11]
  z-score: -0.329 (inactive)
[2]; [12]
  z-score: 0.595

## CC1CC[C@H]2C(C)C(=O)O[C@@H]3O[C@@]4(C)CC[C@@H]1[C@]32OO4 (stereo partly drawn)
[1]; [7]
  fold change: 0.916 (inactive)
[1]; [8]
  fold change: 0.744
[1]; [9]
  cell count: 6910
[1]; [10]
  cell count: 7540
[2]; [11]
  z-score: -0.427 (inactive)
[2]; [12]
  z-score: 0.217

## COC1CCC(OC2C[C@H]([C@]3(C)CC[C@]4(CC(O)C(C)[C@@H](C(C)C=C(C)C(=O)C(C)CC(C)C(=O)O)O4)O3)O[C@]3(O[C@@H]([C@H]4O[C@@](O)(CO)C(C)CC4C)CC3C)C2C)OC1C (stereo partly drawn)
[1]; [7]
  fold change: 0.953 (inactive)
[1]; [8]
  fold change: 1.13
[1]; [9]
  cell count: 874
[1]; [10]
  cell count: 918
[2]; [11]
  z-score: 0.291 (inactive)
[2]; [12]
  z-score: -2.77
